Source: PubChem
In the library only some 1.6% were active in any assay of this set; here they are far more common.
KCNQ2 inh: inhibitors of rat KCNQ2 potassium channel | O88943 | CHO-K1 KCNQ2, FluxOR thallium flux, 20 min; active compounds read low | B-score at 10 µM | 1.1% of 310,000 active | AID 2156;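 active means fluorescence ratio B-score at most minus 3 library SDs, with starting brightness B-score within 2 library SDs, cut at about -5.5 in these data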
KCNQ2 enhance: KCNQ2 (rat) channel potentiation | O88943 | CHO-K1 KCNQ2, FluxOR thallium flux fluorescence; active compounds read high | B-score at 10 µM | 0.54% of 310,000 active;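 active means fluorescence ratio B-score at least 3 SD of library B-scores, with initial fluorescence B-score within 3 of them, cut at about 5.3 in these data; same plate scores as AID 2156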;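 further: B-score of peak minus minimum over baseline fluorescence ratio after K+ and Tl+ stimulus; positive B-score means potentiation of KCNQ2 with more thallium influx and brighter signal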
Kir21 confirm: confirmation of mouse Kir2.1 potassium channel inhibitors | 41% of 2,300 active | AID 2032 | Kir2.1-expressing cells, FluxOR thallium flux fluorescence; active compounds read low | shares compounds with KCNQ2 enhance | Tl flux remaining, % of negative control (active compounds read low), % at 10 µM;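 active means Primary-screen hit whose thallium flux fell at least 3 control SD below untreated wells in both duplicates, with normal baseline fluorescence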
Target sequence (P35561 whole entry, looked up): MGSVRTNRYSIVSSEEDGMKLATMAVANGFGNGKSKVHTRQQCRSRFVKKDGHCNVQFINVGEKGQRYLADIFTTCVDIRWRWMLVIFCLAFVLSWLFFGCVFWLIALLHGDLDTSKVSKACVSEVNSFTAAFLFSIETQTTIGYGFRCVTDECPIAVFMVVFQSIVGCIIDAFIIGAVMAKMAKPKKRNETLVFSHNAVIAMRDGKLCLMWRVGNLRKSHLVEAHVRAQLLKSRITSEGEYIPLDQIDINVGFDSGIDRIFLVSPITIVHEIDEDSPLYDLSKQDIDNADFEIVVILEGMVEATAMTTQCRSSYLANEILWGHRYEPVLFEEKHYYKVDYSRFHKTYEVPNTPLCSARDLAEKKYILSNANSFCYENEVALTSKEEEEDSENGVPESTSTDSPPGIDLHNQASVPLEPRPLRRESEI
HEK293 Tl flux: alters thallium flux in parental HEK293 cells, Kir2.1 counter-screen | 19% of 2,300 active | shares compounds with KCNQ2 enhance | FluxOR signal as % of negative control (100 = no effect), % at 10 µM | FluxOR thallium flux fluorescence; 0% = unstimulated blank wells;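 active means dye signal at least 3 control SD above or below untreated wells in both duplicates, raw fluorescence within 3, either direction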;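 further: percent is based on the flux ratio of peak minus minimum fluorescence over baseline F0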
CHO-K1 ctr: parental CHO-K1 activity in KCNQ2 potentiator counter-screen | shares compounds with KCNQ2 enhance | parental CHO-K1 cells, FluxOR thallium flux fluorescence; zero = vehicle mean+3SD, 100% = vehicle-minus-blank window | activity increase over 3SD of controls, % at 10 µM | 43% of 1,200 active | AID 2282;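 active means signal rise of at least 3 SD above the untreated control mean, in both duplicate wells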;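 further: counter screen of KCNQ2 potentiator hits so any rise reflects channel-independent effects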
KCNQ1 sel pot: human KCNQ1 counter-target activity of KCNQ2 potentiators | shares compounds with KCNQ2 enhance | CHO KCNQ1 stable, FluxOR thallium flux fluorescence; beyond 3SD, as % of vehicle-control signal | activation over 3SD threshold, % at 10 µM | 28% of 1,200 active | AID 2283;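 active means fluorescence ratio rise of at least 3 SD of vehicle wells above their mean, in both replicate wells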
KCNQ2 pot confirm: confirmation of rat KCNQ2 potassium channel potentiators; shares compounds with KCNQ2 enhance; AID 2287; potentiation, less the hit threshold, % at 10 µM; 68% of 1,200 active; CHO-KCNQ2 cells, FluxOR thallium flux fluorescence;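 active means fluorescence ratio rising 3 SD or more over the vehicle control mean in both replicates, plus primary screen hit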;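 further: peak minus minimum thallium fluorescence divided by baseline after K/Tl stimulus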
Kir2-1 sel: tests whether KCNQ2 potentiators also affect mouse Kir2.1. 2% of 1,200 active. shares compounds with KCNQ2 enhance. HEK293 Kir2.1, FluxOR thallium flux fluorescence. activity over 3SD threshold, % at 10 µM;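 active means fluorescence ratio rise of at least 3 SD above the vehicle-control mean, seen in both replicates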
KCNQ2 W236L MoA: rat KCNQ2 W236L mutant potentiation by KCNQ2 potentiators | shares compounds with KCNQ2 enhance | CHO KCNQ2-W236L, automated patch clamp current | current increase over 3SD of negative controls (%), active compounds read high, % at 25 µM | 10% of 940 active;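 active means current increase at least 3 SD of the untreated controls above them in both duplicate recordings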
Each line names hits and unclear results; the compound was inactive in the other large screens (follow-up assays come after a bar, where shown).

Cc1cc(NC(=O)C(Cl)c2ccccc2)no1 (configuration not stated)	none (no result: KCNQ2 enhance)
CCc1ccccc1NC1=NCC(=O)N1C1CCCC1	none (no result: KCNQ2 enhance)
Cc1[nH]n(-c2ccccc2)c(=O)c1N=Nc1nccs1	KCNQ2 enhance 15 | Kir21 confirm inactive | HEK293 Tl flux 550% | CHO-K1 ctr inactive | KCNQ1 sel pot 16 | KCNQ2 pot confirm 91 | Kir2-1 sel 18 | KCNQ2 W236L MoA inactive
O=C(NCCNC(=O)c1ccccc1F)c1ccccn1	none
CCOc1ccc(N(CC(=O)NC(C)C)C(=O)CCC(=O)Nc2ccccn2)cc1	none (no result: KCNQ2 enhance)
CC(CC(=O)NCc1ccc(F)cc1)c1ccccc1 (configuration not stated)	none
C=C(C)c1cccc(C(C)(C)NC(=O)NC2CCN(Cc3ccccc3)CC2)c1	none
CN(CCc1nc2ccc(Cl)cc2[nH]1)Cc1nc(CC2CC2)no1	none
O=c1[nH]c(SCc2ccc(Cl)cc2)nc2[nH]ncc12	none
Oc1ccc2ccccc2c1CN1CCN(C/C=C/c2ccccc2)CC1	none
O=C(Nc1ccc(F)c(Cl)c1)C1CC2CCC1C2 (configuration not stated)	none (no result: KCNQ2 enhance)
OC(CNCc1ccccc1F)COc1cccc2ccccc12 (configuration not stated)	none (no result: KCNQ2 enhance) | Kir21 confirm 72% | HEK293 Tl flux inactive
S=c1nc(C2CCCCC2)n(-c2ccccc2)[nH]1	KCNQ2 enhance 10.7 | Kir21 confirm inactive | HEK293 Tl flux 261.5% | CHO-K1 ctr 41.7 | KCNQ1 sel pot inactive | KCNQ2 pot confirm 22.3 | Kir2-1 sel inactive | KCNQ2 W236L MoA inactive
Cc1[nH]n(-c2ccccc2)c(=O)c1N=Nc1ccccc1O	none
OC(CNCc1ccccn1)c1ccccc1 (configuration not stated)	none
CCCc1cc(=O)oc2cc(C)cc(OC(C)C(=O)NCCN3CCOCC3)c12 (configuration not stated)	none
COc1ccc(/C=C(/NC(=O)c2ccccc2)C(=O)NCc2ccco2)cc1	none
COc1cccc(NC(=O)C(OC(=O)c2cnc(C)cn2)c2ccccc2)c1 (configuration not stated)	none (no result: KCNQ2 enhance)
COc1cccc(-n2sc3c(c2=S)-c2cc(OC)ccc2NC3(C)C)c1	none (no result: KCNQ2 enhance)
CCCCn1c(N)c(N(CCOC)C(=O)c2cc3c(s2)CCC3)c(=O)[nH]c1=O	none (no result: KCNQ2 enhance)
COc1ccc(-c2nn(-c3ccccc3)cc2C(=O)NCC(c2cccs2)N2CCOCC2)cc1 (configuration not stated)	none (no result: KCNQ2 enhance)
Cc1ccc(S(=O)(=O)NCC(=O)Nc2cccc([N+](=O)[O-])c2)cc1	none
O=C(Cn1cnc2ccccc21)N/N=C/C(Br)=C/c1ccccc1	none (no result: KCNQ2 enhance)
COC(=O)CSC1=NS(=O)(=O)c2ccccc21	KCNQ2 inh -7.9 | Kir21 confirm 58% | HEK293 Tl flux inactive
COc1ccc(-c2nc(=S)c3ccc4ccccc4c3[nH]2)cc1	KCNQ2 enhance 20 | Kir21 confirm inactive | HEK293 Tl flux 152% | CHO-K1 ctr inactive | KCNQ1 sel pot inactive | KCNQ2 pot confirm 23 | Kir2-1 sel inactive | KCNQ2 W236L MoA inactive
COc1cc2c(cc1OC)C(c1cc3cccc(C)c3[nH]c1=O)N(C(=O)c1ccco1)CC2 (configuration not stated)	none (no result: KCNQ2 enhance)
Cc1ccccc1OCC(=O)Nc1ccc(S(=O)(=O)N2CCCC2)cc1	none (no result: KCNQ2 enhance)
COc1ccc(NC(=O)COC(=O)CCc2ccccc2)c(OC)c1	none (no result: KCNQ2 enhance)
O=C(/C=C/c1ccccc1Cl)c1ccc(O)cc1	none (no result: KCNQ2 enhance)
O=C1Cc2cc(NS(=O)(=O)c3ccc([N+](=O)[O-])cc3)cc3c2N1CCC3	none (no result: KCNQ2 enhance)
O=C(N/N=C/c1ccc([N+](=O)[O-])cc1)c1cccs1	none (no result: KCNQ2 enhance)
CC(C)NC(=O)Nc1n[nH]c(Nc2ccc(Cl)cc2)n1	KCNQ2 enhance 5.61 | Kir21 confirm inactive | HEK293 Tl flux inactive | CHO-K1 ctr 9.6 | KCNQ1 sel pot inactive | KCNQ2 pot confirm inactive | Kir2-1 sel inactive | KCNQ2 W236L MoA inactive
O=C(c1ccc(F)cc1)N(NC(=O)C(O)(c1ccccc1)c1ccccc1)c1ccccc1	none (no result: KCNQ2 enhance)
CCn1ccnc1CN(C)Cc1cn(-c2ccc(C)cc2)nc1-c1ccc(F)cc1	none (no result: KCNQ2 enhance)
Cc1ccc(NC(=S)NC(=O)c2sc3ccccc3c2Cl)c(C(=O)O)c1	KCNQ2 enhance 14 | Kir21 confirm inactive | HEK293 Tl flux inactive | CHO-K1 ctr 2.0 | KCNQ1 sel pot inactive | KCNQ2 pot confirm 29 | Kir2-1 sel inactive | KCNQ2 W236L MoA inactive
COC(=O)C1=C(C)NC(=S)NC1c1ccc(-c2cc(Cl)ccc2Cl)o1 (configuration not stated)	none (no result: KCNQ2 enhance)
Clc1ncccc1OCc1ccccc1	none
COc1ccc(Cn2nnnc2C(c2cc3cc(C)ccc3[nH]c2=O)N2CCN(C)CC2)cc1 (configuration not stated)	none (no result: KCNQ2 enhance)
CC(C)(C)OC(=O)NCCCCCc1nnc(SCc2cccc(F)c2)o1	none (no result: KCNQ2 enhance)
COc1cc(-c2nnc(SCc3c(F)cccc3Cl)o2)cc(OC)c1OC	none (no result: KCNQ2 enhance)
CN(C)c1ccc(N2C(=NC(=O)C3CCCO3)SC3CS(=O)(=O)CC32)cc1 (configuration not stated)	none (no result: KCNQ2 enhance)
CCNC(=O)c1ccc(=O)n(Cc2ccc(Cl)cc2Cl)c1	none
Cc1[nH]c(-c2ccccn2)nc(=S)c1Cl	KCNQ2 enhance 11 | Kir21 confirm inactive | HEK293 Tl flux 298% | CHO-K1 ctr inactive | KCNQ1 sel pot inactive | KCNQ2 pot confirm 42 | Kir2-1 sel inactive | KCNQ2 W236L MoA inactive
Cc1ccc(CS(=O)(=O)c2ncc(Cl)c(C(=O)Nc3nnc(C(C)C)s3)n2)cc1	KCNQ2 enhance 16 | Kir21 confirm inactive | HEK293 Tl flux 182% | CHO-K1 ctr inactive | KCNQ1 sel pot inactive | KCNQ2 pot confirm 102 | Kir2-1 sel inactive | KCNQ2 W236L MoA 77%
CCOC(=O)c1nnc(-c2ccc(C)cc2)nc1Oc1ccccc1Cl	none (no result: KCNQ2 enhance)
O=C(Nc1ccc(OCc2ccccc2)cc1)Nc1cccnc1	KCNQ2 enhance 7.2 | Kir21 confirm inactive | HEK293 Tl flux inactive | CHO-K1 ctr inactive | KCNQ1 sel pot 64 | KCNQ2 pot confirm 11 | Kir2-1 sel inactive | KCNQ2 W236L MoA inactive
COC(=O)c1nc(NC(=S)NC(=O)c2cccs2)sc1C	KCNQ2 enhance 5.8 | Kir21 confirm inactive | HEK293 Tl flux 140% | CHO-K1 ctr 5.0 | KCNQ1 sel pot inactive | KCNQ2 pot confirm inactive | Kir2-1 sel inactive | KCNQ2 W236L MoA inactive
COc1nc(NC(=O)c2ccc(F)cc2)nc(OC)c1-c1ccccc1	none (no result: KCNQ2 enhance)
O=c1c2cccnc2[nH]c(=S)n1CCC1=CCCCC1	KCNQ2 enhance 12.3 | Kir21 confirm inactive | HEK293 Tl flux 277.5% | CHO-K1 ctr 7.6 | KCNQ1 sel pot inactive | KCNQ2 pot confirm 48.4 | Kir2-1 sel inactive | KCNQ2 W236L MoA inactive
CC(Oc1ccccc1F)C(=O)NNC(=O)CCNC(=O)c1ccco1 (configuration not stated)	none
Cn1c(CC(=O)Nc2ccccc2Cl)nnc1SCC(=O)NC1CCCCC1	none (no result: KCNQ2 enhance)
Cc1cc(C)c(NC(=O)c2ccoc2C)c(C)c1	KCNQ2 enhance 6.1 | Kir21 confirm inactive | HEK293 Tl flux inactive | CHO-K1 ctr inactive | KCNQ1 sel pot inactive | KCNQ2 pot confirm 9.5 | Kir2-1 sel inactive | KCNQ2 W236L MoA inactive
